From PubChem BioAssay
In the library only some 2.5% were active in any assay of this set; here they are far more common.
ASK1 primary = human ASK1 kinase inhibition, primary screen. inhibition, % at 7.44 µM. Q99683. AlphaScreen MKK6 phosphorylation by ASK1, luminescence. 0.99% of 22,000 active; in the data active = inhibition above about 35%;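 note: 0% = median of compound wells and 100% = no enzyme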
Target sequence (Q99683 whole entry, looked up): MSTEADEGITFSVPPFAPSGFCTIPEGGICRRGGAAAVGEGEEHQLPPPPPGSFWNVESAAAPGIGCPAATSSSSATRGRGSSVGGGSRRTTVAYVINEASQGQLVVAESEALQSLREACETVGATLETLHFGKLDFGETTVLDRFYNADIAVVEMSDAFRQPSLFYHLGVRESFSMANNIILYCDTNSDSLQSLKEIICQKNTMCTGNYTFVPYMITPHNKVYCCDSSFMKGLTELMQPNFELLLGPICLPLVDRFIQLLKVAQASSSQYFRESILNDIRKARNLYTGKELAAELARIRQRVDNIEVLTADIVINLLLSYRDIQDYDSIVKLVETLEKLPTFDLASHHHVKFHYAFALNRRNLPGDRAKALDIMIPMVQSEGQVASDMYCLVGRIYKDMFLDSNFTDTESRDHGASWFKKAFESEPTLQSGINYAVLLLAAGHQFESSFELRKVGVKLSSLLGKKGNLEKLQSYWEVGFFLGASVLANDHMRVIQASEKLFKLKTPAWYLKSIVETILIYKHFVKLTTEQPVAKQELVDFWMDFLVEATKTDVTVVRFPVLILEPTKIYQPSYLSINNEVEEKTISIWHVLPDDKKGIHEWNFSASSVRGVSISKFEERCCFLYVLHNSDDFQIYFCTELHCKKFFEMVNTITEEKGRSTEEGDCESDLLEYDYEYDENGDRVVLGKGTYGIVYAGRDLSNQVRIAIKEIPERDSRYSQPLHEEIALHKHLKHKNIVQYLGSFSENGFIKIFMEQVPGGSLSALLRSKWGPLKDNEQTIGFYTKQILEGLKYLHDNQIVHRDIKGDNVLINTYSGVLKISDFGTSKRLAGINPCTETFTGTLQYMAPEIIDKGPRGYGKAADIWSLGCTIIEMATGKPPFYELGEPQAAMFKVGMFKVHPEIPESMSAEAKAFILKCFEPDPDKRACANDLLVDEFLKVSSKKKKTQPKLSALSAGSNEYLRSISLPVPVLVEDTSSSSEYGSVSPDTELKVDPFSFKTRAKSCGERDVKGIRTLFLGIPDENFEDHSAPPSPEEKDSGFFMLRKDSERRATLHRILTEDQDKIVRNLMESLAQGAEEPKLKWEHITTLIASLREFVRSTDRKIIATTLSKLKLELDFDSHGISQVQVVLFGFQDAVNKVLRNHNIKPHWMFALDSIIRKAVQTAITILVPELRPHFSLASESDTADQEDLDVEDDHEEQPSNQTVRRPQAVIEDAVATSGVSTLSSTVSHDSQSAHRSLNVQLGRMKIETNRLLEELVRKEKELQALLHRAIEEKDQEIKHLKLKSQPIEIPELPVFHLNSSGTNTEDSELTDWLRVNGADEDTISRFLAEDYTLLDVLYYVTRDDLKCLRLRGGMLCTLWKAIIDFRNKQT
ULK1 inh = inhibitors of human ULK1 kinase; AlphaScreen Atg13 phosphorylation by ULK1, luminescence; O75385; 1.9% of 30,000 active; inhibition, % at 5.96 µM; in the data active = inhibition above about 43%;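 note: 0% = median of compound wells and 100% = no enzyme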
An asterisk follows results filed as active; · = not tested or not shown.

SMILES	ASK1 primary	ULK1 inh
CC(=O)Nc1ccc(Nc2ncnc3nc(-c4c(C)nn(C)c4C)[nH]c23)cc1	-20	-4
O=C(Nc1ccc(N2CCOCC2)cc1)C1CCN(c2ccc(Nc3ccc(N4CCOCC4)cc3)nn2)CC1	-15	-16
Cn1cc(-c2nc(Nc3ccc(N4CCOCC4)cc3)ncc2F)cn1	-22	20
c1ccc2[nH]c(CNc3nc(-c4ccc(N5CCOCC5)nc4)nc4c3ncn4-c3ccsc3)nc2c1	-12	4
Cn1cc(-c2ccc3cnc(Nc4ccc(-n5cnc(N6CCOCC6)n5)cc4)nc3c2Cl)cn1	-18	47*
COc1cc(/C=C/c2[nH]c(=O)[nH]c(=O)c2[N+](=O)[O-])cc([N+](=O)[O-])c1O	·	15
CNC(=O)c1ccccc1Nc1cc(Nc2ccc3c(c2)CCC(=O)N3C)ncc1C(F)(F)F	-12	89*
c1ccc(CN2CCC(Nc3ncnc4nc(Nc5cnccn5)[nH]c34)CC2)cc1	-3	12
CC(=O)Nc1ccc(Nc2cc(Nc3ccncn3)ncn2)cc1	11	62*
FC(F)(F)c1ccc(Nc2nccc(NCCOc3ccccc3)n2)cc1	-24	-26
O=C(Nc1cnn(-c2cccc(C(=O)Nc3ccc(N4CCOCC4)cc3)c2)c1)Nc1ccccc1Cl	2	3
CNC(=O)c1cc(F)ccc1Nc1cc(Nc2ccc(N3CCOCC3)cc2OC)ncc1C(F)(F)F	17	84*
CN1CCN(C(=O)c2ccc(-c3nc4ncnc(NCCN5CCOCC5)c4[nH]3)cc2)CC1	1	-9
CC(C)N(CCNc1nc(Nc2cccc(N(C)C)c2)nc2c1ncn2C1CCCCC1)C(C)C	28	3
Oc1ccc(-c2cncc(-c3cncc(-c4ccc(O)cc4)c3)c2)cc1	16	1
Cc1n[nH]c(C)c1-c1ccc2cnc(Nc3ccc(-n4cnc(N5CCOCC5)n4)cc3)nc2c1	-51	-7
O=c1c(O)c(-c2ccc(O)c(O)c2)oc2cc(O)cc(O)c12	·	46*
CC(C)n1cnc2c(NCc3ccccc3)nc(Nc3ccc(N4CCOCC4)cc3)nc21	35	-5
Cc1ccc(-c2cccc3cnc(Nc4cccc(C(=O)N5CCOCC5)c4)nc23)cn1	6	64*
COc1ccc(-c2ccc(Nc3nccc(-c4cc(C#N)cc(N5CCOCC5)c4)n3)cc2)cn1	-2	-4
CN1CCN(C(=O)c2ccc(-c3nc4ccc(C(=O)NCc5cccnc5)cc4s3)cc2)CC1	4	8
Cc1cnc(NCCCN2CCCC2=O)nc1NCCCN1CCCC1=O	-2	1
CNC(=O)c1ccccc1Nc1cc(NC(=O)C(C)(C)c2ccccc2)ncc1C(F)(F)F	1	-17
CCN(CC)C(=O)C1CCCN(c2ncc(C(=O)Nc3ccc(N4CCOCC4)cc3)s2)C1 (stereo unspecified)	-15	49*
CCCNC(=O)c1ccc(Cl)cc1Cl	·	6
SMILES	ASK1 primary	ULK1 inh
O=C(NC1CC1)c1csc(NC2CCN(Cc3ccccc3)CC2)n1	-19	5
Cc1ncn(-c2ccc(Nc3nccc(-c4cc(F)cc(-c5ccnn5C)c4)n3)cc2)n1	19	15
Cc1cnc(NCCCN2CCCC2=O)nc1NCCN1CCOCC1	0	7
CNC(C)CCC=C(C)C (stereo unspecified)	·	9
Cc1nc(C)n(-c2ccc(Nc3nc(-c4cnn(C)c4)cc(N4CCOCC4)n3)cc2)n1	5	1
CNC(=O)c1ncccc1Nc1cc(Nc2ccc3[nH]ncc3c2)ncc1C(F)(F)F	5	24
Nc1cc(C2=C3C=C(Br)N=C3C(=O)NCC2)c(O)[nH]1	17	31
O=C(NCCCN1CCCC1=O)c1cccc(-c2csc3ccccc23)n1	8	-12
NCC(=O)N1CC(C(=O)Nc2nc3ccc(-c4cn[nH]c4)cc3s2)C(c2ccccc2)C1 (stereo unspecified)	-2	-25
N#Cc1cc(-c2ccnc(Nc3ccc(-c4ccccn4)cc3)n2)cc(N2CCOCC2)c1	21	4
COc1cc(N2CCOCC2)ccc1Nc1cc(Nc2ccccc2C(N)=O)c(C)cn1	0	31
Cc1cc(NCc2cccc(C(F)(F)F)c2)nc(Nc2ccccc2)n1	-26	-29
c1ccc(Nc2cc(Nc3ccncc3)ncn2)cc1	20	61*
Cc1cnc(Nc2ccc(N3CCOCC3)cc2)nc1Nc1ccccc1	15	30
C[C@H]1c2cccc(O)c2C(O)=C2C(=O)[C@]3(O)C(O)=C(C(N)=O)C(=O)[C@@H](N(C)C)[C@@H]3[C@@H](O)[C@@H]21	·	52*
CCCNc1cc(N2CCN(Cc3ccc4c(c3)OCO4)CC2)nc(N)n1	2	8
CC(C)n1cnc2c(Nc3ccccc3)nc(N3CCOCC3)nc21	2	17
O=C(NCCc1ccc(O)cc1)c1ccc2nc(-c3cccs3)sc2c1	6	-10
NC(=O)c1ccc(-c2nc(Nc3ccc(N4CCOCC4)cc3)c3ncn(C4CCCCC4)c3n2)cc1	0	44*
O=c1[nH]c(C2COc3ccc(Cl)cc3C2)nc2ccc(-c3cn[nH]c3)cc12 (stereo unspecified)	13	-6
O=C(Nc1ccc2[nH]ncc2c1)[C@H](O)c1ccccc1	-5	49*
CC(=O)Nc1ccc(Nc2ccnc(N3CCN(Cc4ccc5c(c4)OCO5)CC3)n2)cc1	17	-18
OCCNc1nc(N2CCN(Cc3ccc4c(c3)OCO4)CC2)nc2c1ncn2C1CCCCC1	12	-10
c1nc2nc(Nc3ccc(N4CCOCC4)cc3)nc(Nc3ccc4c(c3)OCO4)c2[nH]1	14	21
O=C(N/N=C\c1ccc(-c2ccc([N+](=O)[O-])cc2)o1)c1cnccn1	·	-3
SMILES	ASK1 primary	ULK1 inh
NC(=O)c1cccnc1	·	-13
Cc1ncn(-c2ccc(Nc3ncc(Cl)c(-c4ccnn4C)n3)cc2)n1	-8	64*
C[C@H](Cc1ccc(O)c(O)c1)[C@@H](C)Cc1ccc(O)c(O)c1	·	78*
O=C(Nc1ccc(N2CCOCC2)cc1)c1cnc(NCCCN2CCCC2=O)s1	-5	56*
COc1cc2nc(Nc3ncccn3)nc(Nc3ccc(N4CCOCC4)cc3)c2cc1OC	-1	-7
CS(=O)(=O)c1ccc(NCCc2ccccc2)cc1	·	68*
CNC(=O)c1ccccc1Nc1cc(Nc2ccc(C(=O)N3CCOCC3)cn2)ncc1C(F)(F)F	8	86*
Cn1nnc(-c2ccc(Nc3nccc(-c4ccc5nc(C6CC6)[nH]c(=O)c5c4)n3)cc2)n1	-22	44*
Nc1nccc(-c2ccc3nc(C4COc5ccccc5C4)[nH]c(=O)c3c2)n1 (stereo unspecified)	14	-1
CCN(CC)c1ccc2cc(/C(C)=N/O)c(=O)oc2c1	·	-2
CNC(=O)c1ccnc(Nc2cc(Nc3ccccc3C(=O)NC)c(C(F)(F)F)cn2)c1	-6	87*
O=c1[nH]c(=O)n([C@H]2C[C@H](O)[C@@H](CO)O2)cc1/C=C/Br	·	-2
O=C(c1ccco1)N1CCc2nc3ccccn3c(=O)c2C1	·	-11
Cc1ccc(-c2cccc3cnc(NC4CCN(C(=O)N5CCCC5)C4)nc23)cn1 (stereo unspecified)	13	26
NC(C(=O)N1CCC(Nc2ccc3[nH]ncc3c2)CC1)c1ccc(C(F)(F)F)cc1 (stereo unspecified)	-19	-11
Cc1ncn(-c2ccc(Nc3nccc(-c4ccc(N5CCCC(O)C5)c(C#N)c4)n3)cc2)n1 (stereo unspecified)	-7	80*
OCCNc1nc(Nc2ccc3ncccc3c2)nc2c1ncn2Cc1ccc(C(F)(F)F)cc1	-2	7
CS(=O)(=O)Cc1ccc(-c2ccnc(Nc3ccc(S(N)(=O)=O)cc3)n2)cc1	-14	50*
